# Compound activity: PubChem, National Center for Advancing Translational Sciences (NCATS)
# KB-3-1 cytotox: kills parental KB-3-1 adenocarcinoma cells | Potency, µM (highest dose often 46.1 µM), most hits filed as cytotoxic | 400,000 compounds, 1.4% hits | KB-3-1 viability, CellTiter-Glo ATP luminescence, 72 h | AID 1347075; further: nearly all actives have a fitted effect of over 60% in size
#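 Cytotoxicity measured as CellTiter-Glo luminescence after 72 h at 37 C. Compound titrations were pinned onto drug-naive KB-3-1 parental adenocarcinoma cells grown in DMEM with 10% FBS, and normalized data fitted to concentration-response curves.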
# MCF10A rereplic: induces DNA re-replication in MCF 10a normal breast cells; MCF 10A DNA re-replication, Hoechst nuclear intensity, 48 h; 350,000 compounds, 2.9% hits; AID 624296; Potency, µM (doses to about 46.1 µM), hits mostly activators; further: nearly all actives have a fitted effect of over 50% in size
# PINK1 modulator: PINK1 expression modulation; PINK1 immunofluorescence, high-content cytometry, 24 h; Potency, µM (highest dose often 76.6 µM), most hits filed as activators; 410,000 compounds, 0.2% hits; AID 624263; active means well fitted activation curve with a large enough effect; inconclusive means small, poorly fitted or top-dose-only effect; cell line not stated here; further: nearly all actives have a fitted effect of over 65% in size
#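 Cells are seeded, rested 12 hours, then given compound at five concentrations or DMSO for 24 hours. After fixation, blocking and antibody staining, PINK1 amount and mitochondrial localization are scored; CCCP serves as control.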
# ALOX12 inh: inhibitors of human 12S-lipoxygenase ALOX12 | 580,000 compounds, 1.1% hits | purified 12hLO, xylenol orange hydroperoxide absorbance | Potency, µM (titrated, usually from 108 µM), actives largely listed as inhibitors
# Target sequence (P18054 whole entry, looked up): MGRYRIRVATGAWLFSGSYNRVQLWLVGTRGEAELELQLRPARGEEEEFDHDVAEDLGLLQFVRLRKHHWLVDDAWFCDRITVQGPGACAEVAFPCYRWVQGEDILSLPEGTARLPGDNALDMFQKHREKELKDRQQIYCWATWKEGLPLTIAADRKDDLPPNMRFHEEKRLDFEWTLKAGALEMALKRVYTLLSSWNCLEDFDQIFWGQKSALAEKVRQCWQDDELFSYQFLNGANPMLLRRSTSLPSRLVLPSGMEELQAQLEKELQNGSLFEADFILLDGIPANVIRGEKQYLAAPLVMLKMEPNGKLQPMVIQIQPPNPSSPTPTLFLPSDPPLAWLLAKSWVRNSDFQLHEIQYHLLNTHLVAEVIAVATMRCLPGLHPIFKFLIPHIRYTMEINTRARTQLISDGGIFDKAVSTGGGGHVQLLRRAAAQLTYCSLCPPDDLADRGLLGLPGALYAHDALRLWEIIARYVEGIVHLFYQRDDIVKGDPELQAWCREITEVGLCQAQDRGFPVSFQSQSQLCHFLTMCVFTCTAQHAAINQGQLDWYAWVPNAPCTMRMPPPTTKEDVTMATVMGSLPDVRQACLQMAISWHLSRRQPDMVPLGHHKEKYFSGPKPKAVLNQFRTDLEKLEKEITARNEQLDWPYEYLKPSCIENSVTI
#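 Purified human 12hLO (150 nM final) in 25 mM Hepes, 0.01% Triton X-100, pH 7.0 was preincubated 15 min at room temperature with compound. Then 40 uM arachidonic acid was added, 30 min. Hydroperoxide was read by Fe-XO absorbance ratio 573/405 nm.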
# KB-V1 MDR tox: kills drug-selected multidrug resistant KB-V1 cells | Potency, µM (doses to about 46.1 µM), most hits filed as cytotoxic | 400,000 compounds, 3.4% hits | AID 1347076 | KB-V1 MDR cells viability, CellTiter-Glo, 72 h; further: nearly all actives have a fitted effect of over 60% in size
#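 Potencies derive from concentration-effect curves fitted to normalized luminescence (CellTiter-Glo) of KB-V1 cells treated for 72 h at 37 degrees C in phenol-red-free DMEM containing 10% FBS.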
# SW480 rerep: DNA re-replication induction in SW480 cells | SW480 DNA re-replication, Hoechst DNA content imaging, 48 h | Potency, µM (series often up to 46.1 µM), usual class: activators | 340,000 compounds, 1.8% hits | AID 624297; further: nearly all actives have a fitted effect of over 55% in size
#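 SW480 cells exposed to compounds for 48 hr at 37 C, 5% CO2, then Hoechst-stained 40 min. Nuclear DNA content imaged by fluorescence scanning (405 nm excitation, 500-530 nm emission); re-replication scored as increased high-intensity nuclei.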
# Hits are given with their value; . = inactive; ? = inconclusive; / = not tested or not shown; ! = repeats disagree; [ ] = another dose, or the depositor's remark. Hits are enriched below; roughly 5.8% of the tested compounds scored in any of these assays. Unless noted, the call rests on the fitted dose curve; in most records, active means well fitted curve in the direction sought with a large enough effect; inconclusive means small, poorly fitted or top-dose-only effect, or another doubt; inactive means no such curve, though single readings can be large; an effect the other way counts as inactive or inconclusive.
SMILES,KB-3-1 cytotox,MCF10A rereplic,PINK1 modulator,ALOX12 inh,KB-V1 MDR tox,SW480 rerep
CN(CC(=O)Nc1ccc(F)cc1)C(=O)c1cc(-c2ccco2)nc2ccccc12,.,.,.,14µM,.,.
CC(C)(C)c1ccc(-c2cc(C[C@H]3CNCC[C@H]3CC(=O)NCc3cccnc3)no2)cc1,/,/,/,28µM,/,/
COc1ccccc1OCCNC(=O)c1ccc2[nH]c(C)c(C)c2c1,/,/,/,.,/,/
COc1ccc(S(=O)(=O)NCC2CCCN(Cc3cccc(C(C)=O)c3)C2)cc1 (configuration not stated),.,?,.,.,.,.
O=C(NCC(Cl)c1ccc2ccccc2c1)c1c(F)cccc1F (configuration not stated),.,.,.,35.5µM,.,?
Cn1c(-n2cccc2)c(-c2c(-c3ccc(Cl)cc3)[nH]c3c2c(=O)[nH]c(=O)n3C)c(=O)[nH]c1=O,/,/,/,.,/,/
COc1cccc(-c2cn3nc4c(nc3n2)CCCC4)c1,18µM,?,.,/,?,?
N#Cc1ccccc1NC(=O)C1CCCC1,/,/,/,.,/,/
S=c1[nH]nc(COc2ccccc2)n1Cc1ccccc1,.,?,.,?,?,.
COc1ccccc1Nc1ccc([N+](=O)[O-])cc1N,?,?,.,.,.,.
CCCc1cc(C(=O)NNC(=S)Nc2cccc(C)c2)cs1,.,.,.,?,15µM,.
COc1ccc2[nH]cc(CCNc3ccnc(-c4cccc(C#N)c4)n3)c2c1,/,/,.,.,/,/
Cc1cccc(NC(=S)NNC(=O)c2csc3c2CCC(C)C3)c1 (configuration not stated),.,?,.,?,23µM,.
CC1CCCCN1CCNC(=O)c1ccc2c(=O)n(Cc3ccc(Cl)cc3)c(=S)[nH]c2c1 (configuration not stated),.,7.3µM,.,?,.,?
COc1ccc(C2CC(=O)Nc3c2c(C)nn3-c2ncnc3nc[nH]c23)cc1OC(C)C (configuration not stated),/,/,/,.,/,/
CCOc1ccc(NC(=O)c2nn(C)c(=O)c3ccccc23)cc1S(=O)(=O)N(C)C,/,/,/,.,/,/
COc1cccc(C(=O)OCc2nc3ccccc3o2)c1,/,/,/,.,/,/
CCOc1ccc(NC(=O)c2ccc3c(c2)N(CC)C2CCCCN2C3=O)cc1 (configuration not stated),/,/,/,.,/,/
O=C(CN1CCN(S(=O)(=O)c2ccccc2)CC1)Nc1ccccc1C(=O)c1ccccc1,?,.,.,.,3.7µM,.
Nc1ccn(C2OC(COP(=O)(O)O)C(O)C2O)c(=O)n1 (configuration not stated),?,?,.,?,?,0.651µM
CC(=O)c1cccc(-c2ccnc3c2CC(C(=O)NCc2cccs2)O3)c1 (configuration not stated),1.03µM,/,.,.,2.31µM,/
COc1ccc(CCN(C)C(=O)c2cccc3c(=O)c(C)c(-c4ccccc4)oc23)cc1OC,/,/,/,.,/,/
O=C(Nc1nc2ccccc2s1)c1cnccn1,.,3.26µM,/,.,.,14.6µM
CC1(C)CC(=O)c2cc(-c3nc(-c4ccc(Cl)cc4)cs3)c(=O)[nH]c2C1,.,/,.,.,.,/
CCCCc1nc(N2CCN(C(=O)c3ccco3)CC2)c(C#N)c2c1CCCC2,?,?,.,.,?,?
SMILES,KB-3-1 cytotox,MCF10A rereplic,PINK1 modulator,ALOX12 inh,KB-V1 MDR tox,SW480 rerep
CC1=C2C(=O)CC(c3ccc(Cl)cc3)CC2=Nc2ccccc2N1 (configuration not stated),/,/,/,.,/,/
Cc1cc(O)c2c(C)c(CC(=O)NCc3ccc(F)cc3)c(=O)oc2c1,/,/,/,.,/,/
CN1/C(=C\C(=S)NC(=O)c2cccc(Br)c2)C(C)(C)c2ccccc21,?,?,.,?,8.2µM,?
CC(C)(C)OC(=O)[C@H](Cc1ccccc1)NC(=O)c1[nH]cnc1C(=O)Nc1ccccc1F,?,/,.,.,20.6µM,/
COc1ccc(NC(=O)C23CC4CC(C2)CC(c2ccccc2)(C4)C3)c(OC)c1,.,?,.,.,15µM,?
Cc1ccc2cc3cc(C(=O)NCc4ccco4)oc3nc2c1,3.5µM,.,.,.,.,.
Nc1nccnc1C(=O)NCc1ccnc(OCc2ccccc2)c1,/,/,/,.,/,/
CSc1nc(NCc2ccccc2)c2c3c(sc2n1)CN(C)CC3,.,23µM,.,.,?,.
COC1(OC)C=CC(=O)C=C1NC(=O)c1ccccc1OC(C)=O,?,4.1µM,.,.,?,?
COc1cccc(NC(=O)C2CCC(CNS(=O)(=O)c3cccs3)CC2)c1 (configuration not stated),?,?,.,?,.,21µM
COC(=O)CC/C(=N/Nc1ccc(Cl)c(Cl)c1)C(=O)OC,.,?,.,16µM,.,.
COc1ccccc1C(=O)NNC1=C(C(=O)C(F)(F)F)CCC1,.,4.1µM,/,.,.,2.6µM
CCOc1ccc(C(=O)NCc2ccccc2)cc1Br,.,.,.,.,18µM,.
Cc1cccc(C)c1N1CCN(C(c2ccnc3ccccc23)c2nnnn2-c2ccc3c(c2)OCCO3)CC1 (configuration not stated),21µM,/,.,?,18µM,/
CCNC(=O)CN(CC)CCc1ccccc1,/,/,/,.,/,/
CCOC(=O)N1CCN(C(=O)C[C@@H]2C[C@@]3(C(=O)OCC)CCC=C3N(Cc3ccc(Cl)cc3Cl)C2=O)CC1,.,/,.,.,10µM,/
C=CCOc1ccccc1N,/,/,/,5.6µM,/,/
CC(=O)Oc1ccccc1C(=O)Nc1ccccc1,.,?,.,.,.,.
O=C(NCc1ccc(OC(F)(F)F)cc1)c1cccc2c1C(=O)c1ccc(N3CCCC3)cc1S2(=O)=O,.,.,.,.,.,.
COc1ccc(S(=O)(=O)NCC2CCCN(Cc3cccnc3)C2)cc1 (configuration not stated),.,1µM,.,.,.,.
CCc1ccc(C(=O)NC(C)C2CCCO2)s1 (configuration not stated),/,/,/,.,/,/
COc1ccccc1NC(=O)c1c(-n2cnnn2)sc(C)c1C,/,/,/,.,/,/
CC1CC(C)C(=NNC(N)=O)C(C(O)CC2CCC(=O)NC2=O)C1 (configuration not stated),12µM,?,.,.,?,.
O=c1c2c(nc3c(-c4ccccc4)c[nH]n13)CCCC2,21µM,.,.,?,?,.
Clc1ccc(-c2cnc3n2C[C@H](CNCc2ccc4c(c2)OCO4)OC3)cc1,/,/,/,40µM,/,/
COCCN1C(=O)C(=O)/C(=C(/O)c2ccc(C)cc2)C1c1ccc(Cl)c(Cl)c1 (configuration not stated),/,/,/,.,/,/
Cc1cccc(N/C=C/c2onc(C)c2[N+](=O)[O-])c1,?,.,.,.,.,.[9.22 µM]
Cc1csc(NC(=O)c2cc(-c3ccccc3)nc3ccccc23)n1,?,?,?,?,2.31µM,.
